Assay outcomes: PubChem, National Center for Advancing Translational Sciences (NCATS)
A selection: hits, their analogues and other compounds. The true share with any hit is near 3.6%.
LDHA inh – LDHA (human) enzyme inhibition | P00338 | purified LDHA, NADH/diaphorase-resazurin fluorescence; active compounds read low | activity change, % (values are at about 110 or 230 µM) | hit rate 0.15% among 480,000 | AID 1347041; in the data active means activity change below about -30%;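 further: plate controls were DMSO wells for no effect and wells without enzyme for full effect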
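Human LDH5 at 2 nM final in Tris HCl pH 7.4 with 0.06 mM NADH and 0.2 mM pyruvate, reacted 5 minutes at room temperature. Remaining NADH coupled via diaphorase/resazurin; resorufin fluorescence read at 0 and 20 minutes, normalized to enzyme-free and DMSO wells.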
D1 agonist – activates the human D1 dopamine receptor; P21728; HEK293 T-REx D1 cells, calcium flux, agonist mode; activation, % at 2 µM; hit rate 1% among 360,000; AID 504660; in the data active means activation above about 30%; further: 0% is about no effect
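Inducible HEK293 T-REx D1 cells, force-coupled to calcium signalling, were plated at 4000 cells/well with tetracycline and held overnight at 30 C. After no-wash calcium dye loading, compound-evoked calcium rise over 180 s flagged agonists.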
TRHR agonist-1 – agonists of human TRH receptor; activation, % at 2 µM; AID 493084; hit rate 0.18% among 360,000; TRHR cells, calcium flux fluo-8, FDSS agonist mode; in the data active means activation above about 30%; further: 0% is about no effect
Target sequence (P34981 whole entry, looked up): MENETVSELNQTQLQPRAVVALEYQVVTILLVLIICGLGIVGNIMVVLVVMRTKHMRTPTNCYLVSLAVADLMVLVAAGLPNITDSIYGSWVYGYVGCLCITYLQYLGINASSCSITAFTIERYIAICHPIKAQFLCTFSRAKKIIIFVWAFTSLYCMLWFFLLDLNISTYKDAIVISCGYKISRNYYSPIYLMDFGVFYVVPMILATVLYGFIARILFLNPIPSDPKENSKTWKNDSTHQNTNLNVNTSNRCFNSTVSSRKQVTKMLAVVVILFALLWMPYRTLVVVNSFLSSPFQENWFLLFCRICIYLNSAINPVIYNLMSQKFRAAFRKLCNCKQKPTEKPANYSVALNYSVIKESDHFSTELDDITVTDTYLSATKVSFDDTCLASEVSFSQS
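Steps: seed TRHR cells overnight; add fluo-8 no-wash Ca dye, RT 30 min–1.5 h; record 10 s baseline; pin-transfer compounds; monitor fluorescence 1 cycle/s for the agonist window. Calcium increases flag candidate agonists.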
TRHR enhancer-1 – TRH receptor (human) allosteric enhancement; TRHR cells, fluo-8 calcium fluorescence, EC20 TRH enhancement; enhancement, % at 2 µM; hit rate 0.66% among 360,000; in the data active means enhancement above about 30%; further: 0% is about no effect
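TRHR-expressing cells loaded with fluo-8 calcium dye were read kinetically (ex 480/em 530) during compound addition, then stimulated with an EC20 of TRH (10 nM final). Enhancement of the Gq-mediated intracellular calcium response was scored.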
D1 potentiator – enhances dopamine response at the human D1 receptor. hit rate 0.036% among 360,000. P21728. HEK293 TREx D1 cells, calcium flux, dopamine EC20 potentiation. potentiation, % at 10 µM. AID 504651; in the data active means potentiation above about 30%; further: 0% is about no effect
D1 antagonist – human D1 dopamine receptor antagonism. HEK293 TREx D1 cells, calcium flux, dopamine EC80; active compounds read low. activity change, negative = inhibition, % at 10 µM. hit rate 3.2% among 360,000. AID 504652; in the data active means activity change below about -30%; further: on the % scale 0 is the no-effect control and ±100 the full control effect
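Kinetic fluorescence of a calcium dye serves as the read-out. D1-expressing Hek293 Trex cells, induced overnight at 30 C, are exposed to compound for 180 s before an EC80 dopamine addition, then read 180 s further.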
TRHR enhancer-2 – confirmation of human TRH receptor allosteric enhancers; shares compounds with TRHR enhancer-1; TRH receptor cell assay, enhancer confirmation qHTS; activity change, negative = inhibition, % at 46.1 µM; 970 tested, under 10 active; AID 493076;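 further: compound effect scored on response to added TRH at EC20 of 10 nM; 0% is about no effect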
TRHR agonist-2 – human TRH receptor agonism confirmation; shares compounds with TRHR enhancer-1; TRHR-expressing cells, agonist activation read-out; Potency, µM (highest dose often 46.1 µM), inactives show at the highest dose activation, usual class: activators; hit rate 8% among 970; AID 493078; further: potency means the concentration at half of the fitted maximal effect; 0% is about no effect; nearly all actives have a fitted effect of over 75% in size
An asterisk follows results filed as active. Unless noted, the call rests on the fitted dose curve; in most records, active means well fitted curve in the direction sought with a large enough effect; inconclusive means small, poorly fitted or top-dose-only effect, or another doubt; inactive means no such curve, though single readings can be large; an effect the other way counts as inactive or inconclusive.

How did COc1cccc(SCC2(O)CCN(C(=O)c3ccc(Cl)cc3)CC2)c1 do in these assays?
LDHA inh: 0; D1 agonist: 3; TRHR agonist-1: 0; TRHR enhancer-1: 59*; D1 potentiator: -1; D1 antagonist: 0; TRHR enhancer-2: -5; TRHR agonist-2: 0%

Results for CCOc1cccc(CNC)c1OCc1ccc(Cl)cc1 ?
LDHA inh: 2

Results for O=C(COC(=O)c1ccccc1N1C(=O)C2C3CCC(C3)C2C1=O)c1ccccc1 (stereo not drawn) ?
LDHA inh: -14; D1 agonist: 0; TRHR agonist-1: 0; TRHR enhancer-1: -7; D1 potentiator: 13; D1 antagonist: -11

How did Cc1cc(-c2nn(-c3ccccc3F)cc2CNCCc2cnc[nH]2)c(C)s1 do in these assays?
LDHA inh: -2; D1 agonist: 3; TRHR agonist-1: 0; TRHR enhancer-1: 51*; D1 potentiator: -2; D1 antagonist: -5; TRHR enhancer-2: -2; TRHR agonist-2: 1%

Results for Clc1nc2ccccc2cc1CSc1ccc2c(c1)OCCO2 ?
LDHA inh: 3

What do the screens show for `Cc1ccc(Cl)cc1NC(=O)COC(=O)c1ccccc1O`?
LDHA inh: -6; D1 agonist: 2; TRHR agonist-1: 0; TRHR enhancer-1: -2; D1 potentiator: 7; D1 antagonist: 0

Results for CCc1ccccc1NC(=O)CN(C)C(=O)Cn1ncc(Cl)c(Cl)c1=O ?
LDHA inh: -1; D1 agonist: 2; TRHR agonist-1: 0; TRHR enhancer-1: 49*; D1 potentiator: -5; D1 antagonist: -1; TRHR enhancer-2: -2; TRHR agonist-2: 1%

How did CC(C)COC(=O)c1ccccc1N1C(=O)C2C3CCC(C3)C2C1=O (stereo not drawn) do in these assays?
LDHA inh: 2; D1 agonist: 1; TRHR agonist-1: 0; TRHR enhancer-1: 2; D1 potentiator: -7; D1 antagonist: -13

What do the screens show for `N#Cc1ccccc1Cn1c(CN2CCCCC2)nc2scc(-c3cccs3)c2c1=O`?
LDHA inh: -8

Results for CC(O)CNS(=O)(=O)c1cccc(C(=O)O)c1 (stereo not drawn) ?
LDHA inh: -12

Results for O=C(Cc1ccccc1)NC1CCN(Cc2ccccc2)CC1 ?
LDHA inh: -2; D1 agonist: 6; TRHR agonist-1: 0; TRHR enhancer-1: 61*; D1 potentiator: 4; D1 antagonist: -4; TRHR enhancer-2: 1; TRHR agonist-2: -1%

How did Cc1cc(C)c2c(n1)nn1c(NCCCN(C)C)cc(C)nc21 do in these assays?
LDHA inh: 6; D1 agonist: 0; TRHR agonist-1: 0; TRHR enhancer-1: 57*; D1 potentiator: -4; D1 antagonist: 1; TRHR enhancer-2: 2; TRHR agonist-2: 0%

Results for C/C=C/C=C/C(=O)OCC(=O)c1ccc(Br)s1 ?
LDHA inh: 0

How did COC(=O)[C@H]1[C@H]2C[C@@H]3c4[nH]c5cc(OC)ccc5c4CCN3C[C@H]2C[C@@H](OC(=O)/C=C/c2cc(OC)c(OC)c(OC)c2)[C@@H]1OC do in these assays?
LDHA inh: -7; D1 agonist: 2; TRHR agonist-1: -1; TRHR enhancer-1: -6; D1 potentiator: 7; D1 antagonist: 2

What do the screens show for `CCN(CC)CC1CCN(CC(=O)OC)CC1`?
LDHA inh: 0

Results for S=c1[nH]nc(-c2cccc(Cl)c2)n1/N=C/c1ccco1 ?
LDHA inh: -4; D1 agonist: 1; TRHR agonist-1: -1; TRHR enhancer-1: 5; D1 potentiator: -6; D1 antagonist: -10

How did Cc1ccc(NC(=O)COC(=O)Cn2cnc3c2c(=O)n(C)c(=O)n3C)c(Cl)c1 do in these assays?
LDHA inh: -9; D1 agonist: 4; TRHR agonist-1: 1; TRHR enhancer-1: 24; D1 potentiator: -6; D1 antagonist: 1

What do the screens show for `Cc1cn2c(N)c(C=C3C=C(Cl)C(=O)C(Cl)=C3)c(=O)nc2s1`?
LDHA inh: -4; D1 agonist: 51*; TRHR agonist-1: 27; TRHR enhancer-1: -3; D1 potentiator: 3; D1 antagonist: 6; TRHR enhancer-2: 0; TRHR agonist-2: 9.2µM*

Results for [2H]C([2H])(CCOS(N)(=O)=O)c1ccccc1 ?
LDHA inh: -4; D1 agonist: 1; TRHR agonist-1: 0; TRHR enhancer-1: 44*; D1 potentiator: -1; D1 antagonist: 5; TRHR enhancer-2: 2; TRHR agonist-2: inconclusive

How did CCc1ccc(NC(=O)N(Cc2cccnc2)Cc2ccco2)cc1 do in these assays?
LDHA inh: -7; D1 agonist: -2; TRHR agonist-1: -1; TRHR enhancer-1: 43*; D1 potentiator: -2; TRHR enhancer-2: inconclusive; TRHR agonist-2: 16µM*

How did CSCCCNC(=S)Nc1ccc(N2CCOCC2)cc1 do in these assays?
LDHA inh: -1; D1 agonist: 4; TRHR agonist-1: 0; TRHR enhancer-1: 43*; D1 potentiator: -1; D1 antagonist: 19; TRHR enhancer-2: -3; TRHR agonist-2: 1%

What do the screens show for `Cc1ccc2cc(CN(Cc3ccco3)Cc3nnnn3Cc3ccco3)c(=O)[nH]c2c1`?
LDHA inh: 5

Results for N#Cc1c(-c2ccccc2)cc(-c2ccc3c(c2)OCO3)[nH]c1=O ?
LDHA inh: -3; D1 agonist: 0; TRHR agonist-1: -1; TRHR enhancer-1: 53*; D1 potentiator: -2; D1 antagonist: 11; TRHR enhancer-2: -6; TRHR agonist-2: 3%

How did Cc1ccccc1NC(=S)N(Cc1cccnc1)Cc1ccccc1Cl do in these assays?
LDHA inh: -2; D1 agonist: 2; TRHR agonist-1: -1; TRHR enhancer-1: 47*; D1 potentiator: -6; D1 antagonist: 11; TRHR enhancer-2: inconclusive; TRHR agonist-2: 6%

How did CN1CCS/C1=C\C=C1/SC(=S)N(CC(=O)O)C1=O do in these assays?
LDHA inh: 0; D1 agonist: 129*; TRHR agonist-1: 29; TRHR enhancer-1: 2; D1 potentiator: -7; D1 antagonist: 6; TRHR enhancer-2: 23; TRHR agonist-2: 21µM*

How did COc1cc(C(=O)N/N=C/c2ccc(OC(=O)c3ccccc3Cl)cc2)ccc1O do in these assays?
LDHA inh: -5; D1 agonist: 0; TRHR agonist-1: 0; TRHR enhancer-1: 53*; D1 potentiator: -2; D1 antagonist: -8; TRHR enhancer-2: 6; TRHR agonist-2: 6%

How did Cc1ccc(OCCCCN2CCCCC2)c(C)c1 do in these assays?
LDHA inh: -7; D1 agonist: 5; TRHR agonist-1: 1; TRHR enhancer-1: 17; D1 potentiator: 1; D1 antagonist: -2

Results for Cc1ccc(Nc2nc(-c3cccc([N+](=O)[O-])c3)cs2)cc1C ?
LDHA inh: -14
